Source: PubChem BioAssay AID651610 (Broad Institute, 2012)
About 3,900 (1.1%) of roughly 360,000 compounds were called active.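 Rule for the calls: active = mean replicate inhibition score of at least 50 and every replicate individually at or above 50; inconclusive = only one of the two criteria met; inactive = mean below 50 and not all replicates reaching 50.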 Shown is part of a subset that was picked to be rich in actives.

Test: blockers of JRFL envelope-mediated fusion – HeLa-JRFL effector, CEM21 target cells, luciferase, primary screen (AID 651610);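 note: 0% = plate neutral controls and 100% = maraviroc near 300 nM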
Settings: HeLa-JRFL Env/CEM21 cell fusion, hits give high values; at 16.7 µM unless noted

Row | Structure (SMILES) | inhibition
1 | Cc1ccc2nc(-c3ccc(Br)cc3)cn2c1 | 34.5% [at 12.3 µM] (inactive)
2 | O=C(Nc1cccn(Cc2ccccc2Cl)c1=O)NC1CCCCC1 | -4.39% [at 12.3 µM] (inactive)
3 | Cn1c(=O)c2c(nc(NCCNC(=O)c3ccco3)n2Cc2ccccc2F)n(C)c1=O | 0.989% [at 12.3 µM] (inactive)
4 | CC(Oc1ccc(-c2ccccc2)c(F)c1)c1ccn(S(=O)(=O)c2cccc3ccccc23)n1 (configuration not stated) | 58.1% [at 12.3 µM] (active)
5 | C[C@H]1CN([C@@H](C)CO)C(=O)Cc2cc(NC(=O)NC3CCCCC3)ccc2O[C@H]1CN(C)S(=O)(=O)c1cccs1 | 56.2% (active)
6 | C[C@H](CO)N1C[C@H](C)[C@H](CN(C)C(=O)NC2CCCCC2)OCCCC[C@H](C)Oc2ccc(NC(=O)Nc3ccc4c(c3)OCO4)cc2C1=O | 18.2% (inactive)
7 | C[C@H](CO)N1C[C@H](C)[C@H](CN(C)C(=O)Nc2ccc(C(F)(F)F)cc2)OCCCC[C@H](C)Oc2ccc(NC(=O)C3CCCCC3)cc2C1=O | 9.61% (inactive)
8 | Cc1cc(C(=O)N2CCC(C(=O)O)CC2)c(C(F)(F)F)o1 | 87.5% [at 12.3 µM] (active)
9 | Cc1noc(C)c1S(=O)(=O)Nc1cc(C(F)(F)F)ccc1N1CCOCC1 | 22.4% [at 12.3 µM] (inactive)
10 | CN(C)CCCNC(=O)C[C@@H]1C=C[C@H](NC(=O)Cc2cccnc2)[C@H](CO)O1 | 12.3% (inactive)
11 | C=C1c2c(Cl)ccc(O)c2C(O)=C2C(=O)[C@]3(O)C(O)=C(C(N)=O)C(=O)[C@@H](N(C)C)[C@@H]3[C@@H](O)C12 (some centres not stated) | 9.73% [at 12.3 µM] (inactive)
12 | C[C@@H]1CCCCO[C@@H](CN(C)C(=O)Nc2ccc(C(F)(F)F)cc2)[C@H](C)CN([C@H](C)CO)C(=O)c2cc(NC(=O)C3CCCCC3)ccc2O1 | 14.1% (inactive)
13 | O=C(CN1CCOCC1)Nc1ccc(NC(=O)CN2CCOCC2)c(Cl)c1 | -13.8% [at 12.3 µM] (inactive)
14 | C[C@H](CO)N1C[C@H](C)[C@@H](CN(C)S(=O)(=O)c2ccc(F)cc2)Oc2c(NC(=O)Nc3ccccc3)cccc2C1=O | -4.04% [at 12.3 µM] (inactive)
15 | C[C@@H]1CN([C@@H](C)CO)C(=O)Cc2cc(NS(=O)(=O)c3ccc(Cl)cc3)ccc2O[C@H]1CN(C)Cc1ccc(C(F)(F)F)cc1 | 77.5% (active)
16 | C[C@H]1CN([C@@H](C)CO)C(=O)c2ccccc2-c2ccccc2CO[C@H]1CN(C)S(=O)(=O)c1ccccc1C#N | 66.4% (active)
17 | C[C@H](CO)N1C[C@H](C)[C@@H](CN(C)S(=O)(=O)c2ccccc2F)Oc2ncc(C#Cc3ccccc3F)cc2C1=O | 17.5% (inactive)
18 | Cc1noc(C)c1S(=O)(=O)N(C)C[C@@H]1OCc2ccccc2-c2ccccc2C(=O)N([C@@H](C)CO)C[C@H]1C | 28.5% (inactive)
19 | C[C@@H]1CCCCO[C@H](CN(C)Cc2ccc3c(c2)OCO3)[C@@H](C)CN([C@H](C)CO)C(=O)c2cc(N(C)C)ccc2O1 | -11.2% (inactive)
20 | Cn1c(C(=O)N2CCC(C(N)=O)CC2)cc2c(=O)n(C)c3ccccc3c21 | 0.068% [at 12.3 µM] (inactive)
21 | COc1ccc(NC(=O)Nc2ccc3c(c2)C(=O)N([C@@H](C)CO)C[C@H](C)[C@H](CN(C)S(=O)(=O)c2ccccc2)OCCCC[C@@H](C)O3)cc1 | -1.8% (inactive)

Row | Structure (SMILES) | inhibition
22 | CN(C)CCCn1c(=O)n(Cc2ccccc2)c(=O)c2c3c(sc21)CCCCC3 | 63.7% [at 12.3 µM] (active)
23 | COc1ccccc1-c1cn(CC[C@H]2CC[C@H](NC(=O)Cc3ccccn3)[C@H](CO)O2)nn1 | 1.37% (inactive)
24 | C[C@@H]1CCCCO[C@H](CN(C)Cc2ccc(Cl)c(Cl)c2)[C@H](C)CN([C@@H](C)CO)C(=O)c2cc(NC(=O)CCC(F)(F)F)ccc2O1 | -44.8% (inactive)
25 | C[C@@H]1CCCCO[C@@H](CN(C)Cc2ccc(C(F)(F)F)cc2)[C@@H](C)CN([C@H](C)CO)C(=O)c2cc(NC(=O)Nc3ccccc3)ccc2O1 | 9.84% (inactive)
26 | C[C@@H]1CN([C@@H](C)CO)C(=O)Cc2cc(NS(=O)(=O)c3ccc(Cl)cc3)ccc2O[C@H]1CN(C)CC1CCCCC1 | 32.1% (inactive)
27 | Cc1cc(C)cc(N2C(=O)CSC2c2cccc([N+](=O)[O-])c2)c1 (configuration not stated) | -6.42% (inactive)
28 | C[C@H](CO)N1C[C@H](C)[C@@H](CN(C)S(=O)(=O)c2ccc(Cl)cc2)Oc2ccc(NS(=O)(=O)c3cccs3)cc2CC1=O | -22% (inactive)
29 | CC(=O)Nc1ccc(C=Cc2ccc([N+](=O)[O-])cc2)cc1 | -56.5% [at 12.3 µM] (inactive)
30 | CCOC(=O)c1c(C)[nH]c2c1-c1ccccc1C(=O)C2=O | 58.9% [at 12.3 µM] (active)
31 | O=C(C[C@@H]1C[C@@H]2c3cc(NS(=O)(=O)c4ccc(F)cc4)ccc3O[C@@H]2[C@H](CO)O1)NCc1ccccc1F | 90.3% (active)
32 | O=C(Cc1ccncc1)NCC[C@H]1CC[C@H](NC(=O)C2CC2)[C@H](CO)O1 | 4.94% (inactive)
33 | CO[C@H]1CN(C)C(=O)c2ccc(NC(=O)C3CC3)cc2OC[C@@H](C)N(C(=O)c2ccccn2)C[C@@H]1C | 3.53% (inactive)
34 | CN(Cc1c(F)cccc1Cl)C(=O)COC(=O)Cn1cnc2ccccc2c1=O | 63.4% [at 12.3 µM] (active)
35 | COc1ccc(CNC(=O)C[C@H]2CC[C@H](NC(=O)Nc3ccc4c(c3)OCO4)[C@H](CO)O2)cc1 | 15.7% (inactive)
36 | O=C1[C@H]2[C@@H](c3ccc(Cl)cc3)N3C(=O)N(c4cccc(F)c4)C(=O)[C@@]3(Cc3ccccc3)[C@H]2C(=O)N1C1CCCCC1 | 1.92% [at 12.3 µM] (inactive)
37 | C[C@H]1CCCCO[C@@H](CN(C)S(=O)(=O)c2ccc(Cl)cc2)[C@@H](C)CN([C@@H](C)CO)C(=O)c2cc(NS(=O)(=O)c3cn(C)cn3)ccc2O1 | 3.67% (inactive)
38 | COc1ccc([C@@H]2[C@@H]3C(=O)N(C(C)(C)C)C(=O)[C@@H]3[C@]3(Cc4ccccc4)C(=O)N(c4cccc(Br)c4)C(=O)N23)cc1 | 33.2% [at 12.3 µM] (inactive)
39 | C[C@@H]1CN([C@H](C)CO)C(=O)c2cc(C#CC3CCCCC3)cnc2O[C@@H]1CN(C)C(=O)NC1CCCC1 | 10.8% (inactive)
40 | C[C@@H]1CCCCO[C@H](CN(C)Cc2ccc(C(F)(F)F)cc2)[C@H](C)CN([C@H](C)CO)C(=O)c2cc(NC(=O)Nc3ccc(F)cc3)ccc2O1 | 9.27% (inactive)
41 | CC(C)NC(=O)Nc1ccc2c(c1)CC(=O)N([C@H](C)CO)C[C@@H](C)[C@H](CN(C)S(=O)(=O)c1ccccc1)O2 | 2.93% (inactive)
42 | CC(C)C(C)NC(=O)COc1nc2ccccc2nc1N(C)C1CCCCC1 (configuration not stated) | 17.4% [at 12.3 µM] (inactive)

Row | Structure (SMILES) | inhibition
43 | C[C@@H]1CCCCO[C@@H](CN(C)Cc2ccncc2)[C@H](C)CN([C@@H](C)CO)C(=O)c2cc(NS(=O)(=O)c3ccccc3)ccc2O1 | 18.8% (inactive)
44 | O=C(CC(O)(C(F)(F)F)C(F)(F)F)Nc1ccc(Cl)c(Cl)c1 | 109% [at 12.3 µM] (active)
45 | COC(=O)C1=C(C)N(Cc2ccccc2C(F)(F)F)C(=NCc2ccc(C(F)(F)F)cc2)NC1c1ccc(F)cc1 (configuration not stated) | 5.73% [at 12.3 µM] (inactive)
46 | O=C(Nc1ccc(-c2ccccc2)cc1)[C@H]1[C@H](CO)[C@H]2Cn3c(cccc3=O)[C@H]2N1CC1CC1 | -13.3% (inactive)
47 | CC1CCN(C(=O)c2cc3nc(C4CC4)cc(C(F)(F)F)n3n2)CC1 | 12.6% [at 12.3 µM] (inactive)
48 | COc1ccc(S(=O)(=O)N(C)C[C@@H]2OCCCC[C@H](C)Oc3ccc(NC(=O)NC(C)C)cc3C(=O)N([C@@H](C)CO)C[C@@H]2C)cc1 | 8.34% (inactive)
49 | CCCNC(=O)N1[C@@H](C#N)[C@H](c2ccc(-c3ccc(C(=O)N(C)C)cc3)cc2)[C@@H]1CO | 26% (inactive)
50 | CCN(C[C@H]1N[C@@](CC)(C(=O)OC)[C@H]2C(=O)N(Cc3ccccc3)C(=O)[C@@H]12)S(=O)(=O)c1ccccc1 | 42% [at 12.3 µM] (inactive)
51 | Nc1nc2n(n1)C(c1ccco1)CC(c1ccc(Cl)c(Cl)c1)N2 (configuration not stated) | -24.3% [at 12.3 µM] (inactive)
52 | CCC(=O)Nc1ccc2c(c1)OC[C@H](C)N(Cc1ccccc1F)C[C@H](C)[C@@H](OC)CN(C)C2=O | 27.1% (inactive)
53 | COc1ccc(NC(=O)c2oc3ccc(S(=O)(=O)N4CCOCC4)cc3c2C)cc1 | 6.27% [at 12.3 µM] (inactive)
54 | O=C(C[C@H]1CC[C@H]2[C@@H](COC[C@@H](O)CN2Cc2nccs2)O1)NCc1ccccc1Cl | 6.96% (inactive)
55 | C[C@H](CO)N1C[C@H](C)[C@@H](CN(C)S(=O)(=O)c2ccccc2)Oc2ccc(NC(=O)Nc3ccc(F)cc3)cc2CC1=O | -10.6% (inactive)
56 | COc1ccccc1S(=O)(=O)N[C@@H]1CC[C@H](CC(=O)N2CCN(C)CC2)O[C@@H]1CO | -0.692% (inactive)
57 | CN1[C@@H]2c3ccc(-c4ccc(F)cc4)c(=O)n3C[C@H]1[C@H](CO)[C@H]2C(=O)NC1CCC1 | 0.501% (inactive)
58 | CCOC(=O)C1=C(CN2CCc3ccccc32)NC(=O)NC1c1cc(C)ccc1C (configuration not stated) | -13.6% [at 12.3 µM] (inactive)
59 | CC(C)NC(=O)Nc1ccc2c(c1)C(=O)N([C@H](C)CO)C[C@H](C)[C@@H](CN(C)Cc1ccc(C(F)(F)F)cc1)OCCCC[C@@H](C)O2 | 76.6% [at 12.3 µM] (active)
60 | Cc1cc(O)ccc1-c1cc(C(=O)NCc2cc(C(F)(F)F)cc(C(F)(F)F)c2)[nH]n1 | 59.8% [at 12.3 µM] (active)
61 | COc1cc(CNCc2ccc(OC)c3ccccc23)cc(OC)c1OC | 99.1% [at 12.3 µM] (active)
62 | Cc1ccccc1S(=O)(=O)NCC[C@@H]1CC[C@H](NC(=O)C2CC2)[C@@H](CO)O1 | 0.439% (inactive)
